The record followed here is PubChem BioAssay (NCI).

This is part of a sample that, as a whole, favours compounds with a hit. Of some 83,000 tested, about 20% had one in any assay.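 Cell lines were cultured in 96-well plates, exposed to a single compound concentration, and assessed for percent growth 48 hours later.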 The source made the active and inactive calls.

The test system of the experiment is SNB-19 CNS. As to the kind of experiment: NCI-60 one-dose screen, 48 h (100 = growth as untreated, 0 = no growth, -100 = all killed). Particulars: 10 µM unless noted. As for the experimental part: Growth inhibition of the SNB-19 human tumor cell line is measured as a screen for anti-cancer activity. Cells are grown in 96 well plates and exposed to the test compound for 48 hours. Compounds are tested at a single concentration, which is 10^-5 M for most compounds. The reported endpoint is percent growth (GI% or GIPRCNT), where numbers from 0 - 100% represent growth inhibition, and numbers from -100% - 0 represent cell death. For example, a value of 40 represents 60% growth inhibition. A value of 0 means no net growth occurred over the course of the experiment. A value of -40 indicates 40% of cells at the beginning of the experiment died by the end of the experiment. A value of -100 means all cells are dead at the end of the experiment.
NCI-60 Human Tumor Cell Lines Screen was performed using the standard one-dose NCI protocol, which is described in more detail at https://dtp.cancer.gov/discovery_development/nci-60/default.htm.
Compounds with GIPRCNT values below 10 were considered active. Activity score was based on GIPRCNT using the following formula: […]
Score is 0 for GIPRCNT values of 100 or above, 50 for GIPRCNT values of 0, and 100 for GIPRCNT values of -100.
With `NC(=NCCCOc1ccc(Cl)cc1)Nc1ccc(C(F)(F)F)cc1`, the growth was 26.4% (inactive).
Next, `NS(=O)(=O)c1ccc(CN=C2NC(=O)S/C2=C\c2ccc(Br)cc2)cc1`: 97.7% (inactive).
For the compound `N#C/C(=C\c1ccc(-c2cc(C(F)(F)F)ccc2Cl)o1)c1nc(-c2ccco2)cs1`, the growth was 95.2% (inactive).
The result for `O=[N+]([O-])c1ccc(Nc2nc(NCCN3CCOCC3)ncc2[N+](=O)[O-])cc1` reads 83.9% (inactive); that for `COc1ccc(CN2c3ccccc3Oc3ccccc32)cc1F`, 67.8% (inactive); that for `Nc1nc2ccc3[nH]ncc3c2c2c1CCCC2`, 8.98% (active).
Next, `COc1ccc(-c2cc(=O)c3c(OC)c4ccoc4cc3o2)cc1`: 82.4% (inactive); `O=C1C=C(OCC=C(Cl)Cl)C(=O)c2ccccc21`: 98.7% (inactive).
Turning to `CC(C)(C)c1cc(/C=N\NC(=O)/C=C/C=C/c2ccc3c(c2)OCO3)c(O)c(C(C)(C)C)c1`, the growth is 85.5% (inactive).
The result for `Cc1[nH]c(-c2cc(N)ccc2Cl)c2c1C(=O)CCCC2` reads 35.6% (inactive); that for `COC[C@H](C)n1c(C2CCOCC2)nc2cnc3cc(-c4c(C)noc4C)c(OC)cc3c21`, 64.8% (inactive); that for `O=C(/C=C/c1ccc(C(F)(F)F)cc1)Nc1ccc(C=C2c3ccccc3C(=O)c3ccccc32)cc1`, 66.5% (inactive).
As to `COc1ccc(/C=C\c2cc(OC)c(OC)c(OC)c2)cc1OCC(=O)Nc1ccc2nc(C)sc2c1`, the growth was 57.4% (inactive).
For the compound `NNCCc1ccc(NC(=O)CCCc2ccc(/C=C/C(=O)NO)cc2)cc1`, the growth is 58.5% (inactive).
Next, `CSc1nc(Nc2cccc(NC(=O)CCl)c2)c(C#N)c(-c2cccc([N+](=O)[O-])c2)n1`: 83.5% (inactive); `Nc1n[nH]c2ccc([C@@H]3Nc4ccc5cn[nH]c5c4[C@H]4C5CCC(C5)[C@@H]34)cc12` (stereo not given in full): 31.4% (inactive); `COc1cc2c(cc1-c1c(C)noc1C)ncc1nc(C3CCOCC3)n([C@H](C)COC(F)F)c12`: 47.6% (inactive).
Consider `Oc1cccc2ccc(N/N=C/c3cc(CN4CCOCC4)c(O)c4ncccc34)nc12`, for which the growth was 23.9% (inactive).
The result for `O=C1NC(=S)N[C@H]1CC(=O)n1cnc2ccccc21` reads 102% (inactive).
Next, `Cc1ccc(C(SCC(N)C(=O)O)(c2ccccc2)c2ccc(C)cc2)cc1` (stereo not given): 36.5% (inactive).
Next, `C=C(C)C(=O)Nc1ccc(NC(C)C)cc1`: 105% (inactive); `Cc1nc(/N=C(\N)NC(=O)Nc2cccc([N+](=O)[O-])c2)sc1C`: 90.1% (inactive); `CC(C)CSc1nc(N)nc2c1ncn2C1OC(CO)C(O)C1O` (stereo not given): 104% (inactive).
Consider `O=C(CN(C(=O)Cn1c(=O)n2nnnc2c2ccccc21)c1ccccc1C(F)(F)F)Nc1ccc(C(F)(F)F)cc1`, for which the growth is 95.6% (inactive).
The result for `COc1cccc(/C=C2\SC(=Nc3ccc(NC(C)=O)cc3)NC2=O)c1OC` reads 97.7% (inactive); that for `CCCCn1c(-c2ccc(C(=O)O/N=C(\N)c3ccc4c(c3)OCO4)cc2)nc(-c2ccccc2)c1-c1ccccc1`, 58.8% (inactive).
Next, `CN(C)c1ccc(N=Nc2ccccn2)c(O)c1`: 18.6% (inactive).
Next, `N#CN1CC[C@H](C(=O)Nc2cc3cc(C(N)=O)ccc3cn2)C1`: 7.87% (active); `CN(C)c1ccc(NC(=O)c2ccc(/C=C/C(=O)c3ncc[nH]3)cc2)cc1`: 28.3% (inactive).
`CC[C@@H]1O[C@H](O[C@@H](c2cnc[nH]2)[C@H](NC(=O)c2nc([C@H](CC(N)=O)NC[C@@H](N)C(N)=O)nc(N)c2C)C(=O)N[C@H](C)[C@H](O)[C@H](C)C(=O)N[C@@H](C(=O)NCCc2nc(-c3nc(C(=O)NCCCCN=C(N)N)cs3)cs2)[C@@H](C)O)[C@H](O[C@@H]2O[C@H](CO)[C@H](O)[C@H](OC(N)=O)[C@@H]2O)[C@H](C)[C@@H]1C`: the growth is 45.9% (inactive).
Next, `CC[C@H]1OC(=O)[C@H](C)[C@@H](O[C@H]2C[C@@](C)(OC)[C@@H](O)[C@H](C)O2)[C@H](C)[C@@H](O[C@@H]2O[C@H](C)C[C@H](N(C)C)[C@H]2O)[C@](C)(O)C[C@H](C)CN(C)[C@H](C)[C@@H](O)[C@]1(C)O`: 93.4% (inactive); `O=C(O)c1c(=O)cccc2ssc12`: -74.4% (active); `Cc1ccc(O)c(N2C(=NCc3ccco3)NS(=O)(=O)c3cnccc32)c1`: 110% (inactive).
Next, `CN(Cc1cc(Cl)cc(Cl)c1O)Cc1cc(Cl)cc(Cl)c1O`: 73.3% (inactive); `CC(=O)c1cc2c(N)c(C(=O)Nc3ccccc3)sc2nc1C`: 68.4% (inactive).
The result for `Cc1nn(-c2ccc(F)cc2)c2ncnc(Nc3ccc(NC(=O)Nc4ccc(Cl)c(C(F)(F)F)c4)cc3)c12` reads 23.7% (inactive); that for `NC(CSC(c1ccccc1)(c1ccccc1)c1ccc(Cl)cc1)C(=O)O` (stereo not given), 37.9% (inactive).
In the case of `O=C1/C(=C/c2ccc(OCCCOc3ccc(Cl)cc3)cc2)N=C2SCCCN12`, the growth is 78.5% (inactive).
Turning to `C=CC(=O)Nc1cccc(-c2nc(SC)nc(Nc3cccc(OC)c3)c2C#N)c1`, the growth was 66.9% (inactive).
The result for `O=C1c2cccc3cccc(c23)C(=O)N1CCCCN1CCN(CCCCOc2ccc(-c3nc4ccc(N5CCOCC5)cc4[nH]3)cc2)CC1` reads 89.4% (inactive).
